In the library only some 6.5% were active in any assay of this set; here they are far more common.
MARV entry inh – Marburg virus entry inhibition; Marburg virus pseudotyped entry inhibition, cell reporter; Potency, µM (top dose mostly 37.8 µM), without a hit: at the highest dose activity change, negative = inhibition, usual class: inhibitors; 300,000 compounds, 1.8% hits; AID 540276; calls by dose curve; tested in HEK293 cells; note: potency is the fitted concentration of half-maximal effect
FMDV antiviral – foot and mouth disease virus antiviral activity. FMDV antiviral cell-based qHTS. Potency, µM (doses to about 57.9 µM), without a hit: at the top dose activity change, negative = inhibition, usual class: inhibitors. 410,000 compounds, 1.2% hits; calls by dose curve; tested in HEK293T cells; note: read-out not given here; potency is the fitted concentration of half-maximal effect; nearly all actives have a fitted effect of over 45% in size
VACV Venus inh – inhibitors of vaccinia virus (Venus reporter); Vaccinia virus Venus reporter expression, fluorescence; Potency, µM (titrated, usually from 36.5 µM), inactives show at the top dose activity change, negative = inhibition, most hits filed as inhibitors; 330,000 compounds, 0.46% hits; AID 720580; calls by dose curve; tested in A549 cells; note: potency is the fitted concentration of half-maximal effect; nearly all actives have a fitted effect of over 30% in size
VACV mCherry inh – inhibitors of vaccinia virus infection (mCherry reporter signal). Vaccinia virus mCherry reporter infection, fluorescence. Potency, µM (series often up to 36.5 µM), inactives show at the top dose activity change, negative = inhibition, actives largely listed as inhibitors. 310,000 compounds, 0.63% hits. AID 720579; calls by dose curve; tested in A549 cells; note: potency is the fitted concentration of half-maximal effect; nearly all actives have a fitted effect of over 35% in size
LASV entry inh – inhibitors of Lassa virus binding or cell entry; Lassa virus pseudotype entry inhibition, cell reporter; 300,000 compounds, 1.2% hits; Potency, µM (series often up to 37.9 µM), inactives show top-dose activity change, negative = inhibition, usual class: inhibitors; calls by dose curve; tested in HEK293 cells; note: potency is the fitted concentration of half-maximal effect; nearly all actives have a fitted effect of over 50% in size
HCMV inh – human cytomegalovirus inhibition; HFF cells, HCMV-luciferase reporter, 72 h; active compounds read low; 410,000 compounds, 4.5% hits; activity change, negative = inhibition, % at 57.5 µM; in the data active = activity change below about -60%; inconclusive = no clear call, values can overlap the other calls; inactive = above about -39%
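Screen run at 2 compound doses on HFFs infected with reporter HCMV, MOI 1 PFU/cell. Luciferase activity from cell lysates at 72 h post infection gave inhibition relative to buffer-only and Salinomycin wells.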
Active calls of the source: *; i = inactive; u = inconclusive; x = not tested or not shown; ! = repeats disagree; [ ] = another dose, or the depositor's remark. % is set by controls: 0 for no effect and ±100 for the full control effect.

SMILES	MARV entry inh	FMDV antiviral	VACV Venus inh	VACV mCherry inh	LASV entry inh	HCMV inh
Cc1ccc(NC(=O)C(=Cc2ccc(C(=O)O)cc2)C(=O)Nc2ccc(C)cc2C)c(C)c1	x	11µM*	x	x	x	x
CC(c1ccccc1)N(CCC(c1ccccc1)C1CCOC(C)(C)C1)C(=O)c1ccco1 (centres undefined)	4µM*	u	-9%	-13%	u	-101*
COc1ccc(OC)c(-c2ccnc(-n3ncc(C(=O)N(C)CCc4ccccn4)c3C)n2)c1	x	-11%	-4%	-15%	x	x
O=C(CSc1nnc2ccc(-c3ccccn3)nn12)Nc1ccc(F)cc1F	9%	10%	-4%	-10%	15%	-29
COc1ccc(OC)c(C(=O)/C=C/c2ccccc2C(F)(F)F)c1	u	20µM*	x	x	u	-104*
Cc1ccc(C(=O)Nc2ccc(S(=O)(=O)O)c3cc(S(=O)(=O)O)cc(S(=O)(=O)O)c23)cc1NC(=O)c1cccc(NC(=O)Nc2cccc(C(=O)Nc3cc(C(=O)Nc4ccc(S(=O)(=O)O)c5cc(S(=O)(=O)O)cc(S(=O)(=O)O)c45)ccc3C)c2)c1	3.1µM*	-12%	-17%	-12%	8.9µM*	x
CC12CN(NC(=O)c3ccccc3F)C3(C#N)CC1CCC23C (centres undefined)	8%[46.1 µM]	3%	-18%	-25%	-7%	-75*
CCCCNC(=O)C(NC(=O)c1ccc(-c2ccccc2)cc1)C(=O)c1ccccc1 (centres undefined)	x	22%	-15%	-9%	x	-81*
CN(C)CC/C=C1\c2ccccc2Sc2ccc(Cl)cc21	u	-23%	u	u	u	-7
c1ccc(-c2nc3ccccc3nc2-c2nc3ccccc3[nH]2)cc1	x	x	x	x	x	5
CN(C)S(=O)(=O)c1cc(NC(=O)CN2CCN(c3ccccc3O)CC2)ccc1Cl	-1%	0%	-6%	-25%	0.56µM*	-2
O=C(NN=Cc1cc([N+](=O)[O-])ccc1O)c1cccc2ccccc12	10µM*	-4%	u	u	7.1µM*	0
Cc1nn(-c2ccc(N3CCCC3)nn2)c(C)c1CCC(=O)N1CCN(c2ccccc2)CC1	x	-21%	-11%	-8%	-7%[46.1 µM]	u
O=C(Cn1ncc(Cl)c(Cl)c1=O)NC(=O)NC1CCCCC1	11µM*	35µM*	u	-35%	u	-94*
CC(=O)O[C@H]1CC[C@@]2(C)C(=CC[C@H]3[C@@H]4CC[C@H](C(C)=O)[C@@]4(C)CC[C@@H]32)C1	x	u	-6%	i	x	24
C=C(C)Cn1c(N2CCN(c3ccc(OC)cc3)CC2)nc2c1c(=O)n(C)c(=O)n2C	u	28µM*	-22%	-14%	u	u
CC(C)c1nc(SCC(=O)Nc2nccs2)c2ccccc2n1	-11%[46.1 µM]	-28%	-19%	27%	-6%	u
C=CCOC(=O)C1=C[C@H](c2ccc(Br)cc2)C[C@H](OCc2ccc(CO)cc2)O1	x	-5%	-8%	-12%	x	-3
C/C(CC(=O)Nc1ccc([N+](=O)[O-])cc1)=N\NC(=O)c1ccccc1[N+](=O)[O-]	22%	-10%	-18%	-2%	13%	1
CS(=O)(=O)c1ccc(C(=O)Nc2cc(S(C)(=O)=O)ccc2Cl)cc1	-6%	u	-12%	-19%	22%	u
COc1ccc(OC)c(/C=C/c2ccnc3ccccc23)c1	-26%	-7%	-21%	-8%	u	-98*
Cn1cc(CN(CCCN2CCOCC2)C(=S)Nc2cccc(Cl)c2)c2ccccc21	u	-16%	-25%	u	u	-78*
O=C(NCc1ccccc1)c1cc(C2CCCCN2C(=O)c2ccc3c(c2)CCO3)on1 (centres undefined)	x	-9%	-6%	1%	x	9
Cn1ncc(Cl)c1C(=O)N1CCN(c2ccccc2)CC1	x	-5%	x	x	x	-8
Nc1ncnc(N)c1NC(=O)c1ccccc1	x	x	x	x	x	-101*
SMILES	MARV entry inh	FMDV antiviral	VACV Venus inh	VACV mCherry inh	LASV entry inh	HCMV inh
CN(C)S(=O)(=O)c1cccc(COC(=O)CN2C(=O)NC3(CCCC3)C2=O)c1	x	u	x	x	x	21
O=C(Nc1ccccc1)Nc1cc(Cl)cc(Cl)c1	u	-29%	11µM*	x	u	-91*
O=C(N/N=C/c1ccccc1Cl)c1n[nH]c2c1CCCC2	1.3µM*	u	x	x	u	u
FC(F)Oc1ccc(COc2ccc3c(-c4ccccn4)noc3n2)cc1	x	x	x	x	x	12
Cc1cccc(NC(=O)c2ccc(S(=O)(=O)N3CCC(C)CC3)cc2)n1	u	32µM*	u	u	2%	-77*
O=C(CCl)N(c1ccc(Cl)cc1)c1c[nH]c2ccccc12	u	u	13µM*	u	u	-105*
O=C(Nc1ccc(N2CCN(C(=O)c3ccc(Cl)cc3)CC2)cc1)c1cccs1	x	-6%	x	x	x	17
Cc1nc2ccccc2n1CCc1nc2c3ccccc3nc(SCC(=O)NCc3ccco3)n2n1	10µM*	u	x	x	u	-62*
Cc1cc(C)c2nc(NNC(=O)c3ccc(S(=O)(=O)N4CCc5ccccc5C4)cc3)sc2c1	u	-16%	u	16µM*	16µM*	-97*
Cc1cc(C)cc(NC(=O)[C@H](NC(=O)[C@@H]2Cc3ccccc3CN2)c2ccccc2)c1	1.4µM*	-16%	-11%	-20%	30%[46.1 µM]	x
COc1ccc(OC)c(CCNC(=O)Cn2nc(C)c3c(C)n(-c4ccc(C)cc4)nc3c2=O)c1	u	u	u	-30%	u	-92*
NS(=O)(=O)c1ccc(CCNC(=O)Nc2ccc(Cl)c(Cl)c2)cc1	u	25µM*	x	x	-28%	u
COc1cc([C@@H](NC(=O)C(F)(F)F)C2CCCCC=C2c2ccccc2)cc(OC)c1OC (some centres undefined)	10%[14.2 µM]	x	x	x	-12%[14.3 µM]	x
CN1CCCCC1C(=O)N1CCC(Oc2cccc(CN3CCN(c4ccccn4)CC3)c2)CC1 (centres undefined)	x	-7%	-3%	-10%	x	x
Cc1cnc(-c2nc3ccccc3n2C(C(=O)NC(C)(C)C)c2ccccc2)cn1 (centres undefined)	x	-2%	-15%	1%	x	u
CCOC(=O)C1=C(COC(=O)Cc2ccccc2)NC(=O)NC1C (centres undefined)	x	-19%	x	x	x	-17
CC(=NCc1ccco1)c1c(O)n(C2CCCCC2)c(=O)[nH]c1=O	18%	-18%	x	x	2%	-4
C/C(=N\Nc1nc(C)c(C)s1)c1ccc([N+](=O)[O-])cc1	u	28µM*	u	u	x	54
CC1CCN(C(=O)c2ncn3c2c(=O)[nH]c2ccc(Br)cc23)CC1	x	-3%	2%	0%	x	-26
COc1ccc(NS(=O)(=O)c2cc(NC(=O)[C@H](C)NC(N)=O)ccc2N2CCCC2)cc1	4%	29%	-16%	-20%	-2%	-85*
CCCN(CCC)CC(O)Cn1cc(/C=C/C(=O)c2ccc(Br)cc2)c2ccccc21 (centres undefined)	-7%[46.1 µM]	-5%	-15%	-25%	24%[46.1 µM]	-14
CN(CCc1ccccc1)C(=O)c1ccc(NC(=O)Cc2ccc(NC(=O)C3CCCN(C(=O)c4ccccc4)C3)cc2)cc1 (centres undefined)	x	u	-25%	u	x	-76*

Source: PubChem BioAssay (National Center for Advancing Translational Sciences (NCATS))
